tested on: Acinetobacter baumannii; assay: Antibacterial activity against Acinetobacter baumannii ATCC 19606 (CO-ADD:GN_034); MIC in CAMBH media using NBS plates, by Resazurin F(560/590); format: functional; conditions: Concentration 20 uM, ASSAY_TEST Inhibition of Bacterial Growth, detection method Resazurin, Fluorescence (ex560/em590), MEDIA CAMHB, plate type 384well, CORNING #3640, time 18 hr

Row | SMILES | Inhibition [%]
1 | Nc1ncnc2c1ncn2C1C=C(CO)C(O)C1O (stereo not drawn) | -16.45
2 | CC1=Nc2ccccc2/C1=C\c1c(C)[nH]c2ccccc12 | 6.7
3 | CC1(C)OC2C(CO)OC(n3cnc4c(S)ncnc43)C2O1 (stereo not drawn) | -15.97
4 | CCOP(=O)(OCC)/C(C#N)=C/c1ccc([N+](=O)[O-])cc1 | 12.51
5 | Clc1[nH]cnc2nccc1-2 | -14.17
6 | O=C(Nc1cccc([N+](=O)[O-])c1)c1ccc2ccccc2c1O | -11.75
7 | Nc1ccc(S(=O)(=O)NCC2CCCCO2)cc1 (stereo not drawn) | 6.11
8 | CCOC(=O)c1c(N)ssc1=S | 2.94
9 | Cc1cc2c(c(C#N)c1C)NC=NC2C (stereo not drawn) | -0.59
10 | CC(C)N(C(=O)c1cccc([N+](=O)[O-])c1)C(C)C | -13.76
11 | Nc1ccc(Br)cc1Br | 5.55
12 | ClCC(CNCc1ccccc1)c1ccccc1 (stereo not drawn) | 11.29
13 | CC(C)(C)CC(C)(C)n1nnnc1N | -17.3
14 | O=c1[nH]c(=S)c2ncn(-c3ccccc3)c2[nH]1 | -10.26
15 | Cc1nnc2nc(-c3ccccc3)nc(-c3ccccc3)n12 | 8.22
16 | O=C1c2ccccc2C(=O)C1c1ccccn1 | -11.28
17 | CCOC(=O)/C(C#N)=C\c1c[nH]c2ccccc12 | -2.58
18 | O=C(N(c1ccccc1)c1ccccc1)N(c1ccccc1)c1ccccc1 | 0.28
19 | COc1cc(S(N)(=O)=O)c(OC)cc1N | -10.8

Row | SMILES | Inhibition [%]
20 | CSc1ccc(NC(=O)Nc2cc(C)ccn2)cc1 | -16.85
21 | CCCOc1ccc(-c2nc(-c3ccc(N)cc3)cs2)cc1 | 13.93
22 | CC(C)=C(c1ccc(Cl)cc1)c1c(N)ncnc1N | -10.84
23 | c1ccc(-c2ccc3c(c2)NCCN3)cc1 | -10.39
24 | CCCCSc1nc(O)cc(C(=O)O)n1 | -12.23
25 | COC(=O)C1CC(O)C(O)C(O)C1 (stereo not drawn) | -10.09
26 | CCn1c2ccccc2c2c3ncc4cccn4c3ccc21 | -8.64
27 | N#C/C(=C\c1ccc[nH]1)C(=O)c1ccccc1 | 7.21
28 | CC(C)Cc1nnc(N)s1 | -16.63
29 | Nc1ccc2c(c1)Cc1cc(Cl)c(Cl)cc1-2 | -1.44
30 | O=C(NC1CCCCC1)c1cc2ccccc2cc1O | 7.31
31 | Cn1c(=O)c2c(nc(Cc3ccccc3)n2C)n(C)c1=O | 12.97
32 | Nc1nc(N)c(/N=N/c2ccc(C(=O)O)cc2)c(N)n1 | -14.9
33 | c1ccc(-c2nnc(-c3ccccn3)s2)nc1 | -18.69
34 | Cc1cc(O)c2c(C)ccc(C)c2n1 | 1.08
35 | O=C(NC(=S)Nc1cccc(O)c1)c1ccco1 | -0.89
36 | Cc1nn(-c2ccccc2)nc1C(=O)Nc1ccc2[nH]ncc2c1 | 2.54
37 | CC1CC(C)(C)NC2(CCCC2)N1 (stereo not drawn) | -5.32
38 | N#Cc1n[nH]c2nc[nH]c(=O)c12 | -7.81
